The source of these data is PubChem BioAssay (NCI).

Each structure is given as a SMILES string. This is part of a sample that, as a whole, favours compounds with a hit. Of some 83,000 tested, about 20% had one in any assay.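 Method: cells in 96-well plates; compound added at one concentration; 48 h incubation; percent growth measured; values under 10 scored active.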 Unmarked numbers belong to inactive results. Activity calls are given as the source filed them.

Assay in all cases: NCI-60 one-dose screen, 48 h (100 = growth as untreated, 0 = no growth, -100 = all killed)
The test system of one experiment is HCT-15 colon. The following applies: 10 µM unless noted.
A further experiment relates to HT29 colon. The following applies: 10 µM unless noted.
The test system of a further experiment is SNB-75 CNS. The following applies: 10 µM unless noted.
Another experiment deals with SNB-19 CNS. The following applies: 10 µM unless noted.
A further experiment concerns U251 CNS. The following applies: 10 µM unless noted.
The next experiment deals with PC-3 prostate. The following applies: 10 µM unless noted.
In the next experiment the test system is SK-MEL-5 melanoma. The following applies: 10 µM unless noted.
Another experiment concerns UACC-62 melanoma. The following applies: 10 µM unless noted.
For another experiment, the system named is LOX IMVI melanoma. The following applies: 10 µM unless noted.
For the next experiment, the system named is SK-MEL-28 melanoma. The following applies: 10 µM unless noted.
Another experiment has as its system SK-MEL-2 melanoma. The following applies: 10 µM unless noted.
The next experiment concerns EKVX NSCLC. The following applies: 10 µM.
The next experiment relates to SN12C renal. The following applies: 10 µM unless noted.
The subject of the next experiment is UO-31 renal. The following applies: 10 µM unless noted.
In another experiment the test system is TK-10 renal. The following applies: 10 µM unless noted.
For another experiment, the system named is ACHN renal. The following applies: 10 µM unless noted.
A further experiment deals with CAKI-1 renal. The following applies: 10 µM unless noted.
The next experiment deals with A498 renal. The following applies: 10 µM unless noted.
A further experiment relates to MOLT-4 leukemia. The following applies: 10 µM unless noted.
The test system of another experiment is CCRF-CEM leukemia. The following applies: 10 µM.

As for `Cc1ncc(C(=O)Nc2ccc(CN3CCN(C)CC3)c(C(F)(F)F)c2)cc1C#Cc1c(N)ncc2ccccc12`, the growth is -90.8% (active) in the experiment on HCT-15 colon; -89% (active) in the experiment on HT29 colon; -90.6% (active) in the experiment with SNB-75 CNS; -100% (active) with SNB-19 CNS; -99.6% (active) in the experiment with U251 CNS; -76.7% (active) in the experiment on PC-3 prostate. Besides, the growth is -99.6% (active) with SK-MEL-5 melanoma; -82.3% (active) in the experiment with UACC-62 melanoma; -89.9% (active) in the experiment on LOX IMVI melanoma; -96.5% (active) with SK-MEL-28 melanoma; -76.9% (active) in the experiment on SK-MEL-2 melanoma; -89.5% (active) in the experiment with EKVX NSCLC. Also, the growth was -99.1% (active) in the experiment with SN12C renal; -99.1% (active) with UO-31 renal; -99.4% (active) with TK-10 renal; -100% (active) in the experiment on ACHN renal; 2.22% (active) in the experiment with CAKI-1 renal; -98% (active) in the experiment on A498 renal. Besides, in the experiment with MOLT-4 leukemia, the growth was -67.6% (active).
Regarding `CC(=O)OC1CC2C3CCC4C[C@@H](NC(=O)C=C(C)C)CC[C@]4(C)C3CC[C@]2(C)[C@H]1C(C)N(C)C` (some centres undefined), the growth was -38.7% (active) in the experiment with HCT-15 colon; -20.9% (active) in the experiment with HT29 colon; 8.51% (active) with SNB-75 CNS; 49.2% in the experiment with SNB-19 CNS; 11.5% with U251 CNS; 13.1% in the experiment with PC-3 prostate. The growth with SK-MEL-5 melanoma is -95.2% (active); with UACC-62 melanoma it was -52.6% (active); in the experiment with LOX IMVI melanoma, -15% (active); in the experiment with SK-MEL-28 melanoma, -91.3% (active); in the experiment on SK-MEL-2 melanoma, 5.9% (active); in the experiment on EKVX NSCLC, 29.3%. In addition, the growth was 14.3% in the experiment with SN12C renal; 8.5% (active) in the experiment on UO-31 renal; 48.4% in the experiment with TK-10 renal; 21.4% in the experiment on ACHN renal; -19.6% (active) in the experiment on CAKI-1 renal; 33.2% with A498 renal. Besides, the growth with CCRF-CEM leukemia is 0.674% (active); in the experiment on MOLT-4 leukemia it was -31.9% (active).
In the case of `CC1=C[C@@H]2c3c(c(O)c(O)c4oc5cc(O)cc(O)c5c(=O)c34)[C@@H](c3cc(O)c(O)c4oc5cc(O)cc(O)c5c(=O)c34)[C@@H]2C(C)(C)C1`, the growth was 25.4% in the experiment on HCT-15 colon; -19.6% (active) in the experiment on HT29 colon; 16.7% in the experiment on SNB-75 CNS; 7.8% (active) with SNB-19 CNS; -8.73% (active) in the experiment on U251 CNS; 2.82% (active) in the experiment with PC-3 prostate. Also, the growth was -78% (active) with SK-MEL-5 melanoma; -61.5% (active) with UACC-62 melanoma; -98.2% (active) in the experiment with LOX IMVI melanoma; -1.44% (active) in the experiment with SK-MEL-28 melanoma; -22.2% (active) with SK-MEL-2 melanoma; 8.51% (active) with EKVX NSCLC. In addition, the growth in the experiment on SN12C renal was 2.58% (active); in the experiment with UO-31 renal, -10.2% (active); with TK-10 renal, 13.8%; with ACHN renal, 12.4%; in the experiment with CAKI-1 renal, 19.8%; in the experiment on A498 renal, -14% (active). Further, the growth was 3.51% (active) in the experiment on CCRF-CEM leukemia and 4.1% (active) in the experiment with MOLT-4 leukemia.
With `COc1cc(Cn2ccc3c2-c2oncc2CC3)cc(OC)c1`, the growth in the experiment with HCT-15 colon was 27.2%; in the experiment on HT29 colon it was 14.9%; in the experiment with SNB-75 CNS it was -16% (active); in the experiment with SNB-19 CNS it was 43.7%; in the experiment on U251 CNS, 42.4%; in the experiment on PC-3 prostate, 57.9%. In addition, the growth in the experiment with SK-MEL-5 melanoma was 13.9%; in the experiment on UACC-62 melanoma it was 38.3%; with LOX IMVI melanoma, 40.1%; in the experiment with SK-MEL-28 melanoma, 48.9%; in the experiment on SK-MEL-2 melanoma, 28.8%; with EKVX NSCLC it was 53.9%. The growth is 38% in the experiment on SN12C renal; 28.8% in the experiment on UO-31 renal; 61.7% in the experiment with TK-10 renal; 47.2% with ACHN renal; 23.3% with CAKI-1 renal; 32.4% with A498 renal. Further, the growth with CCRF-CEM leukemia is 30.1%; in the experiment on MOLT-4 leukemia it was 38.4%.
For `O=C(CN1C(=O)NC(c2ccccc2)(c2ccccc2)C1=O)c1ccc(N2CCCC2)cc1`, the growth in the experiment with HCT-15 colon is 64.7%; in the experiment with HT29 colon, 65.3%; with SNB-75 CNS, 77.8%; with SNB-19 CNS, 90.7%; in the experiment with U251 CNS, 76.6%; with PC-3 prostate, 71.8%. Moreover, the growth is 70.8% in the experiment with SK-MEL-5 melanoma; 89.5% in the experiment with UACC-62 melanoma; 74.2% in the experiment with LOX IMVI melanoma; 73.9% in the experiment on SK-MEL-28 melanoma; 91.1% in the experiment with SK-MEL-2 melanoma; 82.4% with EKVX NSCLC. Further, the growth with SN12C renal was 103%; in the experiment with UO-31 renal it was 66.6%; in the experiment on TK-10 renal, 98.4%; in the experiment on ACHN renal it was 89.9%; in the experiment with CAKI-1 renal, 70.5%; with A498 renal, 61.9%. Besides, the results for the growth with CCRF-CEM leukemia and in the experiment on MOLT-4 leukemia were 98.9% and 70.5%, respectively.
In the case of `CC([C@H]1CCC2C3CCC4C[C@@H](N)CC[C@]4(C)C3CC[C@@]21C)N(C)C` (some centres undefined), the growth is 3.11% (active) in the experiment with HCT-15 colon; 15.1% in the experiment on HT29 colon; 55.8% in the experiment with SNB-75 CNS; 98.7% with SNB-19 CNS; 65.9% in the experiment on U251 CNS; 64.5% in the experiment with PC-3 prostate. Also, the growth is -47.8% (active) in the experiment on SK-MEL-5 melanoma; 50.9% in the experiment on UACC-62 melanoma; 17.5% with LOX IMVI melanoma; -26.6% (active) with SK-MEL-28 melanoma; 91.7% in the experiment on SK-MEL-2 melanoma; 69.4% in the experiment with EKVX NSCLC. In addition, the growth is 75.8% in the experiment on SN12C renal; -4.26% (active) in the experiment with UO-31 renal; 109% with TK-10 renal; 78.1% in the experiment on ACHN renal; 48.8% in the experiment with CAKI-1 renal; 89.4% with A498 renal. Also, the growth with CCRF-CEM leukemia is 42.3%; with MOLT-4 leukemia, 38.6%.
